Source: PubChem BioAssay (several laboratories)
A selection: hits, their analogues and other compounds. The true share with any hit is near 3.5%.
BoNT-F LC inh: blocks Botulinum neurotoxin F light chain protease; Multiplex microsphere protease cleavage assay, flow cytometry; inhibition, % at 10 µM; hit rate 0.22% among 360,000; AID 588497; in the data active means inhibition above about 35%, passing the limit was not always enough; inconclusive means no clear call, values can overlap the other calls; further: plate controls were buffer without enzyme for full effect and enzyme alone for no effect
Anthrax LF prot: inhibitors of Bacillus anthracis lethal factor protease | AID 588501 | hit rate 0.12% among 360,000 | inhibition, % at 10 µM | multiplex microsphere protease cleavage assay, LF; further: plate controls were buffer without enzyme for full effect and enzyme alone for no effect
Target sequence (P15917 whole entry, looked up): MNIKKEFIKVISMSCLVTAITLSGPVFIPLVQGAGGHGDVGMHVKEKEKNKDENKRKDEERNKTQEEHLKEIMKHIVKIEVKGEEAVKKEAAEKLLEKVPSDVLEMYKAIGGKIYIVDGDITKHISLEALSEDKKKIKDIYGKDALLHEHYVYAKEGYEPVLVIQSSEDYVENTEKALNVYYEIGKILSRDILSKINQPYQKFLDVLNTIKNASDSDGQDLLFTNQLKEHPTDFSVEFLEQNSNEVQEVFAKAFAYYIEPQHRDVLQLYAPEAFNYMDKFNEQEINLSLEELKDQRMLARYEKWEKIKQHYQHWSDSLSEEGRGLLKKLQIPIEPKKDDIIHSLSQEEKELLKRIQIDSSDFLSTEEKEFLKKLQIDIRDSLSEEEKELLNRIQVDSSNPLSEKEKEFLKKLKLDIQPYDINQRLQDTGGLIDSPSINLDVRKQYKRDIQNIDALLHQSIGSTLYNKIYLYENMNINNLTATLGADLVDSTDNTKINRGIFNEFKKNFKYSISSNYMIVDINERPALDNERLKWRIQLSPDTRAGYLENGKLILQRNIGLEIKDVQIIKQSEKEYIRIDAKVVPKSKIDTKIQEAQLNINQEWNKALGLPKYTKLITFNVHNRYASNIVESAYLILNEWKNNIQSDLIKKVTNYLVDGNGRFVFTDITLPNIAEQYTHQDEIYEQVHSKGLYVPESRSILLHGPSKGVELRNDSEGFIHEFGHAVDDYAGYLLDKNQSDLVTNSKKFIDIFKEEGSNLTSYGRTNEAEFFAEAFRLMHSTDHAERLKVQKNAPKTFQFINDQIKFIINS
BoNT-A LC inh2: BoNT A light chain protease inhibition | multiplex microsphere protease substrate cleavage, flow cytometry | inhibition, % at 10 µM | hit rate 0.17% among 360,000 | AID 588499; further: plate controls were buffer without enzyme for full effect and enzyme alone for no effect
Bead autofluor: compound fluorescence in toxin protease inhibitor counterscreen; hit rate 3.1% among 360,000; fluorescence intensity (no concentration beside the values); compound autofluorescence counterscreen, microsphere flow cytometry; stronger effect = higher value; AID 624483; in the data active means fluorescence intensity above about 16000; inconclusive means no clear call, values can overlap the other calls
SARS 3CLpro inh: SARS-CoV 3CLpro protease inhibition; P0C6X7; recombinant SARS-CoV 3CLpro, quenched FRET peptide cleavage; inhibition, % at 6 µM; hit rate 0.14% among 290,000; AID 1706; in the data active means inhibition above about 12%
Numbers without * were called inactive; ? = inconclusive; · = no result shown. Unless noted, no stated cut-off is given here; in the data, active means inhibition above about 30%; inconclusive means no clear call, values can overlap the other calls; inactive means below that.

SMILES | BoNT-F LC inh | Anthrax LF prot | BoNT-A LC inh2 | Bead autofluor | SARS 3CLpro inh
CN1CC2(C(=O)c3ccccc3)CN(C)CC(C(=O)c3ccccc3)(C1)C2 | 2 | -1 | ? | 20389* | 1
O=C(NC(Cc1c[nH]c2ccccc12)C(=O)O)c1ccc(Br)cc1 (centres undefined) | -7 | -2 | 0 | 2115 | 0
O=C(CSC1=N/C(=C/c2ccco2)C(=O)N1c1ccc(OC(F)F)cc1)NC1CCS(=O)(=O)C1 (centres undefined) | -2 | -3 | 0 | 4472 | -4
S=C(NCc1ccccc1)Nc1cccc(Cl)c1 | -10 | 1 | 1 | 4062 | 0
COc1ccc(C(=O)O/N=C(\N)c2ccc(OC)c(OC)c2)cc1 | -10 | -19 | -2 | 3451 | -4
Fc1ccc(NCc2nnc3n2CCCCC3)cc1 | -2 | -3 | 0 | 4574 | 6
Cc1ccc2cc(C(c3nnnn3Cc3ccccc3)N3CCc4ccccc43)c(=O)[nH]c2c1 (centres undefined) | 1 | 0 | 1 | 11940 | -2
Cc1c(-c2ccccc2)nc(N)c(C#N)c1-c1ccco1 | -2 | 0 | 0 | 20557* | -1
CC(=O)C(Cc1ccccc1)NC(=O)CN(C)Cc1ccccc1Cl (centres undefined) | 11 | -9 | 3 | 3891 | 2
CC(C)COC(=O)Nc1nnc(SCc2ccccc2F)s1 | 6 | 4 | 2 | 22547* | 7
Cc1cc(NC(=O)CSc2nnc(-c3ccncc3)n2Cc2ccccc2)n(-c2ccccc2)n1 | ? | -5 | ? | 3521 | -1
COc1ccc(/C=C2\CCOC2=O)cc1 | 5 | 0 | 1 | 3047 | 6
CC1(C)CC(=O)C(c2c[nH]c3ccccc23)C(=O)C1 | -1 | 4 | 0 | 4444 | 0
COc1cc(C(=O)O[C@H]2CC(C)=CC[C@@]3(C)CC[C@@](O)(C(C)C)[C@H]23)ccc1O | -14 | 3 | -1 | 3977 | -5
Fc1ccccc1CSc1ncnc2c1oc1ccccc12 | 8 | -1 | 3 | 19470* | -2
COc1cc2ccccc2cc1C(=O)N1CCN(c2ccccn2)CC1 | -4 | 0 | -3 | 5717 | -7
CC(C)(C)OC(=O)NCCc1nnc(SCc2ccccc2)o1 | · | · | · | · | 0
Cc1cccn2c(=O)c3c(nc12)N1CCCCCC1C1(C3)C(=O)N(C)C(=O)N(C)C1=O (centres undefined) | 3 | 2 | 1 | 6088 | -1
COc1ccc(OC)c(-c2cc(C(=O)Nc3cc(C)n(Cc4ccc(Cl)cc4)n3)no2)c1 | -3 | -7 | -2 | 23480* | 4
COc1ccc(-c2nn(-c3ccccc3)cc2/C=C2/SC(=S)N(Cc3ccco3)C2=O)c(C)c1 | 37* | 36* | 30* | 12304 | 3
CC(C)NC(=O)c1sc2nc(-c3cccs3)cc(-c3cccs3)c2c1N | · | · | · | · | 8
CC(=O)C1CCC2C3CCC4CC(O)CCC4(C)C3CCC12C (centres undefined) | -5 | 2 | -1 | 4387 | ·
Fc1ccc(-c2nnc(CSc3nnc(-c4cccs4)o3)o2)cc1 | -5 | -6 | 0 | 2606 | 3
COc1ccc2c(c1)CCc1c(C(=O)NCc3ccco3)noc1-2 | -3 | -4 | ? | 24173* | 0
Cc1ccc(-c2nc(C)c(C(=O)O)s2)cc1 | -4 | 0 | 0 | 2663 | -2
SMILES | BoNT-F LC inh | Anthrax LF prot | BoNT-A LC inh2 | Bead autofluor | SARS 3CLpro inh
Cc1[nH]c2ccccc2c1C(O)c1ccncc1 (centres undefined) | -5 | -4 | 0 | 4901 | -1
CCOC(=O)N1CCC(NC(=O)c2ccc(CNS(=O)(=O)c3ccc(F)cc3)cc2)CC1 | -7 | -2 | -8 | 17979* | 6
C=Cc1ccc(CN2CCCN(Cc3ccc(F)cc3)S2(=O)=O)cc1 | 45* | -6 | 0 | 4100 | -1
O=C(NCCNC(=O)c1cc(OCC(F)(F)F)ccc1OCC(F)(F)F)Nc1cccc(C(F)(F)F)c1 | -8 | 0 | ? | 24354* | 16*
c1ccc(CN2CN=C(Nc3nc4ccccc4s3)NC2)cc1 | 0 | -2 | 0 | 16724* | -3
CS(=O)(=O)N1CCN(C(=O)c2csc3ccccc23)CC1 | -4 | -1 | -3 | 24374* | -2
CCCCOc1ccc(Cl)cc1CSc1nnc(CC)n1N | -6 | -4 | -4 | 24086* | -3
COc1cccc(N2CC(C(=O)Oc3ccc4ccccc4c3)CC2=O)c1 (centres undefined) | -10 | -21 | -1 | 10482 | -5
CC(C)NS(=O)(=O)c1ccc(CCC(=O)NCc2cccnc2)cc1 | -22 | 4 | 1 | 3322 | -4
CCOc1ccc(C(=O)COC(=O)C2COc3ccccc3O2)cc1 (centres undefined) | -4 | 4 | 0 | 3765 | ·
CCC(C)(C(=O)NC1CCCC1)N(Cc1ccco1)C(=O)c1ccc2c(c1)OCO2 (centres undefined) | -1 | -4 | -2 | 17659* | 3
O=C1CCN(Cc2ccc(O)cc2)CCN1CCO | -12 | 3 | 0 | 4245 | -4
O=[N+]([O-])c1ccccc1/C=N/Nc1nccnc1Cl | 0 | -2 | -1 | 22518* | 1
CC1(C)CC(=O)C=C(c2ccccc2-c2ccc3cc[nH]c3c2)C1=O | -3 | -7 | 0 | 4219 | ·
Cn1c(=O)oc2cc(S(=O)(=O)NCCC(=O)NCCc3ccccc3)ccc21 | 0 | -2 | -1 | 20294* | -1
Cc1cc(C)c2c(=O)[nH]n(C(C)C)c2n1 | -60 | -12 | -2 | 4784 | 2
CC(/C=N/NC(=O)c1cc(-c2ccncc2)nc2ccccc12)=C\c1ccco1 | -1 | -6 | 1 | 16302* | 2
Cc1ccc(OCCNC(=O)c2cc(=O)[nH]c3ccccc23)cc1 | -2 | -1 | -2 | 4503 | 3
Brc1cccc(Cn2c(-c3cncs3)nc3ccccc32)c1 | -2 | -2 | ? | 22203* | -2
CCn1c(CSc2nc3ccccc3s2)nnc1SCC(=O)OC(C)(C)C | -6 | -2 | -3 | 16941* | 2
CNC(=O)COC(=O)c1ccccc1Oc1ccccc1 | 1 | -1 | -1 | 16994* | -10
Cc1ccc(S(=O)(=O)/N=C(\N)Nc2nc(C)c3cc(C)ccc3n2)cc1 | -1 | 0 | -2 | 21184* | 7
COc1ccc(NC(=O)c2csc(Cc3ccc(Cl)cc3)n2)cc1 | -5 | 0 | 0 | 4780 | 2
Cc1csc(C2=C(O)CN(CCc3ccccc3)C2=N)n1 | -14 | -4 | -2 | 12294 | -2
O=c1cc(C(F)(F)F)nc(-c2ccccc2)[nH]1 | 2 | -1 | ? | 21831* | 4
SMILES | BoNT-F LC inh | Anthrax LF prot | BoNT-A LC inh2 | Bead autofluor | SARS 3CLpro inh
O=C(COc1ccc(S(=O)(=O)N2CCCC2)cc1)Nc1ccc(F)cc1 | 5 | -2 | 0 | 3933 | -3
COc1ccc2nc(NC(=O)CSc3nnc4n3C(C)(C)Cc3ccccc3-4)sc2c1 | 6 | -12 | 10 | 16715* | -6
c1ccn2c(c1)nc1c2nc2ccccn21 | -2 | 1 | -2 | 21237* | 1
CN(C)S(=O)(=O)c1ccc2nc(NC(=O)c3cccs3)sc2c1 | -2 | -2 | 0 | 21214* | 4
CC(C)C(OC(=O)c1oc2ccccc2c1CSC1CCCCC1)C(=O)NC(N)=O (centres undefined) | · | · | · | · | 2
Cc1cccnc1NC1(C(F)(F)F)N=C(c2ccccc2)NC1=O (centres undefined) | -1 | -2 | 1 | 20365* | 1
